# “And” between values parts separate entries of the source, which are not always exact repeats. Identical values can stand only once. Records with an inconclusive call do not appear. Where a call stands in place of a potency, no number is given. Unmarked numbers belong to inactive results. The source made the active and inactive calls. Calls follow the shape of the dose curve; as a rule, active = well fitted curve in the direction sought with a large enough effect; inconclusive = small, poorly fitted or top-dose-only effect, or another doubt; inactive = no such curve, though single readings can be large; an effect the other way counts as inactive or inconclusive.
# Legend:
# [1] = test system: Zika virus NS2B-NS3 protease (unlinked complex); test: Primary screen GU Rhodamine qHTS for Zika virus inhibitors: Unlinked NS2B-NS3 protease assay (AID 1347159); also: nearly all actives have a fitted effect of over 60% in size; also: potency is read from the fitted curve at half-maximal effect
# Outline: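 Percent inhibition came from the 15-min rise in Rhodamine110 fluorescence (1.5 microM substrate, ~15% conversion), normalized to no-inhibitor and no-enzyme wells and Hill-fitted. Unlinked protease, 25 nM, pH 8.0 Tris buffer; compounds up to 114 microM, 15-min preincubation.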
# [2] = test system: Zika virus NS2B-NS3 protease (linked construct); test: Primary screen NINDS Rhodamine qHTS for Zika virus inhibitors (AID 1347160); also: nearly all actives have a fitted effect of over 55% in size; also: potency is read from the fitted curve at half-maximal effect
# Outline: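 Rhodamine110-peptide cleavage (1.5 µM substrate) by 25 nM linked NS2B-NS3 enzyme at pH 8.0 (Tris, Tween 20), after 15 min RT preincubation with compounds; 15-min fluorescence change normalized to controls and Hill-fitted.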
# [3] = Tertiary RLuc qRT-PCR qHTS assay for Zika virus inhibitors (AID 1347169); also: nearly all actives have a fitted effect of over 55% in size; also: potency is read from the fitted curve at half-maximal effect
# Outline: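 Luminescence read-out: live-cell Renilla luciferase substrate applied to infected Vero cells, signal measured after 1-1.5 hrs. Cells had received compound before ZIKV-RLuc (Cambodian strain, MOI 1-2) infection and were incubated 48-72 hrs at 37 degrees C.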
# [4] = Confirmatory screen NINDS Rhodamine qHTS for Zika virus inhibitors (AID 1347161); conditions: purified enzyme assay, Rhodamine110 substrate fluorescence, 15 min; also: potency is read from the fitted curve at half-maximal effect; nearly all actives have a fitted effect of over 60% in size
# Outline: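 Each compound, titrated, sat 15 min with 25 nM linked protease before 1.5 microM Rhodamine110 substrate went in. Fluorescence gain over the next 15 min, in pH 8.0 Tris with Tween 20, gave Hill-fitted curves.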
# [5] = Vero cells viability qHTS for Zika virus inhibitors (AID 1347167)
# Outline: (§1)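 To flag cytotoxic protease inhibitors, viability is measured by ATP-dependent luminescence (CellTiter Glo) after cells attached overnight receive compound for 24 to 48 hours in DMEM with 4% FBS.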
# [6] = HepG2 cells viability qHTS for Zika virus inhibitors (AID 1347168)
# Outline: as §1
# [7] = test system: Zika virus NS2B-NS3 protease (linked construct); test: 384 well plate NINDS Rhodamine confirmatory qHTS for Zika virus inhibitors (AID 1347164);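 also: fluorescence from protease cleavage of Ac-LKRR-rhodamine 110 substrate; nearly all actives have a fitted effect of over 65% in size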; also: potency is read from the fitted curve at half-maximal effect
# Outline: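 Fluorescence read at ex 485 nm/em 538 nm, 25 min after adding 10 microM Ac-LKRR-Rd substrate at room temperature in the dark; signal normalized to no-enzyme and no-inhibitor controls. Enzyme final 5, 30 or 60 nM; compounds, ~15 min preincubation.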
# [8] = test system: Zika virus NS2B-NS3 protease (linked); test: 384 well plate NINDS AMC confirmatory qHTS for Zika virus inhibitors (AID 1347163);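 also: linked protease at 5 30 or 60 nM final depending on run; fluorescence of AMC released from Ac-VKTGKR-AMC peptide cleaved by the protease; top concentration of the series differs between compounds; nearly all actives have a fitted effect of over 50% in size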
# Outline: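 Enzyme (5, 30 or 60 nM final) first met test compounds for ~15 min. The AMC-tagged peptide Ac-VKTGKR-AMC followed at 30 microM. Fluorescence was then recorded at 25 min and scaled against no-enzyme and no-inhibitor wells.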
structure (smiles),measurement,setting,value
CC1(C)C(O)CCC2(C)C1C(O)C=C1COC(=O)C12O (centres undefined),Potency,[1],inactive
same,Potency,[2],inactive
CCOC(=O)Nc1nc2ccccc2[nH]1,Potency,[1],inactive
same,Potency,[2],inactive
COc1cc(COC2OC(CO)C(O)C(O)C2O)cc(OC)c1O (centres undefined),Potency,[1],inactive
same,Potency,[2],inactive
C[C@]12CC[C@@H]3c4ccc(O[C@@H]5O[C@H](C(=O)O)[C@@H](O)[C@H](O)[C@H]5O)cc4CC[C@H]3[C@@H]1CCC2=O,Potency,[1],inactive
same,Potency,[2],inactive
CC1(C)CC[C@]2(C(=O)O[C@@H]3O[C@H](CO)[C@@H](O)[C@H](O)[C@H]3O)CC[C@]3(C)C(=CCC4[C@@]5(C)C[C@@H](O)[C@H](O)[C@@](C)(CO)C5CC[C@]43C)C2C1 (some centres undefined),Potency,[1],inactive
same,Potency,[3],inactive
CN1C(=O)N[C@@H](Cc2c[nH]c3c(Cl)cccc23)C1=O,Potency,[1],inactive
same,Potency,[2],inactive
CC(=O)O[C@@H]1C[C@]2(C)[C@@]3(CCC4[C@@]5(C)CC[C@H](O[C@@H]6O[C@H](C(=O)O)[C@@H](O)[C@H](O[C@@H]7O[C@H](CO)[C@H](O)[C@H](O)[C@H]7O[C@@H]7O[C@@H](C)[C@H](O)[C@@H](O)[C@H]7O[C@@H]7OC[C@](O)(CO)[C@H]7O)[C@H]6O[C@@H]6O[C@H](CO)[C@H](O)[C@H](O)[C@H]6O)C(C)(C)C5CC[C@]42C)O[C@@H](O)[C@]12C3CC(C)(C)[C@@H](OC(=O)/C=C/c1ccc(O)c(O)c1)[C@@H]2OC(=O)/C=C/c1ccccc1 (some centres undefined),Potency,[1],3.16 µM (active)
same,Potency,[2],2.46 µM (active)
same,Potency,[4],1.66 µM (active)
same,"activity change, negative = cytotoxicity",[5],-1.71% [at 8.96 µM]
same,"activity change, negative = cytotoxicity",[6],0.159% [at 8.96 µM]
Cc1nn(C)c(COc2ccc(N3CCN(S(=O)(=O)N(C)C)CC3)cc2)c1-c1cccc2c(CCCOc3cccc4ccccc34)c(C(=O)O)n(CCN3CCOCC3)c12,Potency,[1],4.47 µM (active)
same,Potency,[2],inactive
same,Potency,[4],1.56 µM (active)
same,Potency,[3],inactive
CC(NC(=O)CC(=O)O)c1nc2ccccc2c(=O)[nH]1 (centres undefined),Potency,[1],44.7 µM (active)
same,Potency,[2],25.1 µM (active)
CCCCS(=O)(=O)Nc1ncnc(OCCOc2ncc(Br)cn2)c1-c1ccc(Br)cc1,Potency,[1],inactive
same,Potency,[4],35 µM (active)
same,Potency,[3],inactive
CC(C)c1cc2c(c(O)c1O[C@@H]1O[C@H](CO)[C@@H](O)[C@H](O)[C@H]1O)CC1(O)CCC(O)C(C)(C)C1CC2 (some centres undefined),Potency,[1],20 µM (active)
same,Potency,[2],7.94 µM (active)
same,Potency,[4],7.64 µM (active)
same,outcome,[5],inactive
same,outcome,[6],inactive
same,Potency,[3],inactive
CCOc1ccc(-c2ccc(Cn3c(CC(C)(C)C(=O)O)c(SC(C)(C)C)c4cc(OCc5ccc(C)cn5)ccc43)cc2)cn1,Potency,[1],2.51 µM (active) and 2.82 µM (active)
same,Potency,[2],3.16 µM (active)
same,Potency,[4],2.21 µM (active)
same,Potency,[7],inactive
same,outcome,[5],inactive
same,outcome,[6],inactive
same,Potency,[3],5.23 µM (active)
O=C(c1ccc(C#Cc2cccc(F)c2)cn1)N1CC2CC2C1 (centres undefined),Potency,[1],inactive
same,Potency,[2],inactive
O=C1N(CC2CCCCN2)CCN1c1ccccc1 (centres undefined),Potency,[1],inactive
same,Potency,[2],inactive
CC(C)C1=CCC(C)(O)C(OC2OC(CO)C(O)C(O)C2O)C1 (centres undefined),Potency,[1],22.4 µM (active)
same,Potency,[2],10 µM (active)
same,Potency,[4],7.68 µM (active)
same,Potency,[7],5.62 µM (active)
same,outcome,[5],inactive
same,outcome,[6],inactive
same,Potency,[3],inactive
O=C(CCO[C@@H]1O[C@H](CO)[C@@H](O)[C@H](O)[C@H]1O)c1ccc(O)cc1,Potency,[1],inactive
same,Potency,[2],inactive
O=C(Nc1cccnn1)N1CCC(=Cc2cccc(Oc3ccc(C(F)(F)F)cn3)c2)CC1,Potency,[1],inactive
same,Potency,[2],inactive
OC[C@H]1O[C@@H](Oc2ccc(O)c3cccc(O)c23)[C@H](O)[C@@H](O)[C@@H]1O,Potency,[1],10 µM (active)
same,Potency,[2],inactive
same,Potency,[4],6.1 µM (active)
same,Potency,[3],inactive
COC(=O)C12C(=O)C(C)=C(O)C1(C)C(C)=CC1C34CCC(OC3=O)C(C)(C)C4CCC12C (centres undefined),Potency,[1],inactive
same,Potency,[2],inactive
O=C(O)c1cc(O)c2cccc(O)c2c1O[C@@H]1O[C@H](CO)[C@@H](O)[C@H](O)[C@H]1O,Potency,[1],10 µM (active)
same,Potency,[2],5.01 µM (active)
same,Potency,[4],2.73 µM (active)
same,Potency,[8],inactive
same,Potency,[7],2.82 µM (active)
same,outcome,[5],inactive
same,outcome,[6],inactive
same,Potency,[3],inactive
CCOc1c2c(c(OCC)c3ccccc13)C(=O)N(c1ccc(CC(=O)NS(=O)(=O)c3ccccc3)cc1)C2,Potency,[1],3.98 µM (active)
same,Potency,[2],8.91 µM (active)
same,Potency,[4],4.41 µM (active)
same,Potency,[8],inactive
same,Potency,[7],inactive
same,outcome,[5],inactive
same,outcome,[6],inactive
NCc1ccc(OCCCc2sc(-c3ccc4c(c3)/C(=N/Nc3nc5ccccc5s3)CCC4)nc2C(=O)O)cc1,Potency,[1],39.8 µM (active)
same,Potency,[2],inactive
same,Potency,[4],17.5 µM (active)
same,Potency,[3],inactive

# — PubChem BioAssay (NCATS)
